The text below walks through data of PubChem BioAssay (EPA / NIEHS).

Records with an inconclusive call do not appear. Active and inactive are the calls of the source. Rule for the calls: active = hit-call score of the fitted dose curve at least 0.9, where 1 is the maximum; inconclusive = response in the unintended direction; inactive = score below 0.9.

The nature of this test: ACEA_ER_AUC_viability: ACEA Biosciences xCELLigence Real-Time Cell Analysis on Estrogen Receptor Agonism for Viability (AID 2283782).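 Note: continuous compound exposure with impedance area under curve over 80 h; hit means loss of impedance signal meaning reduced cell growth or viability.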 Put shortly:
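T-47D human breast cells in phenol red-free RPMI1640 with 10% charcoal-stripped FBS were dosed with an 8-point 1:4 dilution series from 100 uM top final concentration, in duplicate. Impedance-based growth was followed for 80 h; AUC analysed versus DMSO.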
`Cc1c(C)c([N+](=O)[O-])c(C(C)(C)C)c([N+](=O)[O-])c1C`: the molecule was called inactive.

Regarding `C=C1C2CCC(C2)C1(C)C` (stereo not given), the outcome was inactive. Turning to `CNC(=S)N(C)C`, the molecule was classed as inactive.

As to `CC(=O)C=CC1C(C)=CCC(C)C1(C)C` (stereo not given), the molecule was called inactive.

Turning to `c1ccc(-c2ccccn2)nc1`, the AC50 was 34.1 µM (active).

As to `Nc1cccc(C(F)(F)F)c1`, the call was inactive. Regarding `O=CN1CCCCC1`, the molecule was called inactive. Same read-out and setting: to `O=S(=O)(O)CC(O)CCl` (stereo not given) belongs “inactive”.

Regarding `CC(C)C1=CC2=CC[C@@H]3[C@](C)(CCC[C@@]3(C)C(=O)O)[C@H]2CC1`, the result was inactive.

`O=C(Nc1ccccc1SSc1ccccc1NC(=O)c1ccccc1)c1ccccc1`: the half-maximal activity concentration (AC50) was 77.7 µM (active). Take `CC1(C)[C@H]2CC[C@]1(C)C(=O)C2`: the result was inactive. Regarding `O=C1C(N(CO)C(=O)NCO)N(CO)C(=O)N1CO` (stereo not given), the result was inactive. For the molecule `CC(C)C(=O)C(C)C`, the concentration at half-maximal activity (AC50) was 19.7 µM (active). For the molecule `Nc1ccc(N=Nc2ccccc2)c(N)n1`, the molecule was called inactive.

For `C=CCCCCCCCCC(=O)OCCCC`, the AC50 is 50 µM (active).

As to `CC1OC1C1CCC2(C)OC2C1` (stereo not given), the molecule was classed as inactive. Same read-out and setting: to `C=C(C)c1cccc(C(C)(C)N=C=O)c1` belongs “inactive”; to `CC1(C)S[C@@H]2[C@H](NC(=O)COc3ccccc3)C(=O)N2[C@H]1C(=O)O`, “inactive”; to `Cc1ccc2oc(=O)ccc2c1`, “inactive”. The same measure, in the same setting: the value for `CC(=O)Oc1ccc(C)cc1` was “inactive”; that for `CC(C)COC(=O)C=Cc1ccccc1` was “inactive”; that for `O=C1CC2CC1C1CCCC21` (stereo not given) was “inactive”.

Take `CCCCCCOC(=O)C(C)CC` (stereo not given): the AC50 was 66.7 µM (active). Turning to `CC(C)=CC1CC(C)CCO1` (stereo not given), the call was inactive.

With `NC(=O)c1ccccc1O`, the call was inactive.

For `CCCCOCCOC(=O)COc1nc(Cl)c(Cl)cc1Cl`, the outcome was inactive.

In the case of `CC(=O)OCC(C)OC(C)=O` (stereo not given), the molecule was classed as inactive.

`O=CC1CC1`: the half-maximal activity concentration (AC50) was 65 µM (active).

On to `CCC(C)(C)C1CCCCC1OC(C)=O` (stereo not given), for which the molecule was classed as inactive. On to `Cc1cc(C)c(C)c(C)c1`, for which the result was inactive.

Regarding `CC(C)c1ccc(C=O)cc1`, the outcome was inactive. On the same count and under the same terms, to `O=Nc1ccc(O)cc1` belongs “inactive”. With `CCCCCC(C)O` (stereo not given), the molecule was classed as inactive. With `O=C1CCCCCCCCCCCCCCCO1`, the outcome was inactive. Take `C=CC(=O)NC(C)(C)CS(=O)(=O)O`: the AC50 is 11.2 µM (active).

Broadly, the AC50 is the concentration giving half of the maximal activity seen.
